AMA1 RON2 block – qHTS for Inhibitors of AMA1-RON; Towards Development of Antimalarial Drug Lead: Primary Screen. Plasmodium falciparum AMA1 (3D7) - RON2 peptide interaction. AlphaScreen AMA1-biotinylated RON2 peptide binding. Potency, µM (top dose mostly 58.2 µM), usual class: inhibitors. 360,000 compounds, 0.2% hits. AID 720542, 2013; also: nearly all actives have a fitted effect of over 45% in size
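AMA1 (3D7) with his tag at 25 nM final met compounds first, then biotinylated RON2 peptide at 25 nM; detection used donor plus acceptor beads, 10 µg/mL apiece, read by AlphaScreen after 30 min at room temperature.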
Shiga toxin inh – A qHTS for Small Molecule Inhibitors of Shiga Toxin; Vero cells, Shiga toxin protein synthesis inhibition reporter; inhibition, % at 38.7 µM; 290,000 compounds, 9.2% hits; in the data active = inhibition mostly above about 28%, no sharp cut-off; inactive = mostly below about 43%
Cycloheximide cs – Cycloheximide Counterscreen for Small Molecule Inhibitors of Shiga Toxin. AID 2314, 2010. max response, %. 300,000 compounds, 12% hits. cell reporter, cycloheximide protein synthesis inhibition counterscreen; in the data active = max response mostly above about 13%, no sharp cut-off; inactive = mostly below about 14%; also: read at 38.3 µM for the half of the compounds with a filed dose
Pf growth 96h – Primary qHTS for delayed death inhibitors of the malarial parasite plastid, 96 hour incubation | P. falciparum luciferase reporter growth, 96 h | 320,000 compounds, 6.9% hits | Potency, µM (highest dose often 28.7 µM), actives largely listed as inhibitors | AID 504834, 2011
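Two parasite generations (96 h, 37 C, 5% CO2) of compound exposure in infected erythrocytes (0.05% parasitemia, 2% hematocrit). Luciferase-reporter P. falciparum; decreased luminescence indicates inhibited growth, aimed at apicoplast-acting delayed death.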
Pf growth 48h – Primary qHTS for delayed death inhibitors of the malarial parasite plastid, 48 hour incubation; Potency, µM (top dose mostly 28.7 µM), actives largely listed as inhibitors; AID 504832, 2011; 310,000 compounds, 5.9% hits; P. falciparum luciferase growth in erythrocytes, 48 h
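Here the parasites carry a stable luciferase gene and grow inside erythrocytes in Albumax-based RPMI medium with compound for one erythrocytic cycle. Activity is scored as loss of luminescent signal.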
SARS PLP yeast – qHTS of Yeast-based Assay for SARS-CoV PLP; AID 485353, 2010; Potency, µM (top dose mostly 32.9 µM), actives largely listed as activators; 330,000 compounds, 0.19% hits; S. cerevisiae expressing SARS-CoV PLpro, growth rescue; calls by dose curve; also: nearly all actives have a fitted effect of over 55% in size
Each line names hits and unclear results; the compound was inactive in the other large screens. Sampled rows, rich in hits. Any-hit rate of the full collection: about 19%. Unless noted, calls follow the shape of the dose curve; as a rule, active = well fitted curve in the direction sought with a large enough effect; inconclusive = small, poorly fitted or top-dose-only effect, or another doubt; inactive = no such curve, though single readings can be large; an effect the other way counts as inactive or inconclusive.

COc1cccc(CCNS(=O)(=O)CCNC(=O)c2cccc(OC)c2)c1	none (no result: Shiga toxin inh, Cycloheximide cs)
Cc1ccc(-c2csc3ncnc(SCC(=O)Nc4nnc(C)s4)c23)cc1	none
C/C(=N\NC(=O)c1ccc(Cl)c(Cl)c1)c1ccccn1	Pf growth 96h inconclusive, Pf growth 48h 0.59µM
COc1cccc(-c2cc(C(=O)N3CCCCCC3)no2)c1	Shiga toxin inh 54, Cycloheximide cs 37, Pf growth 96h inconclusive
CC1(C)Cc2c(cnn2-c2ccc(F)cc2)C(NC(=O)CCN2CCCCC2=O)C1 (stereo unspecified)	Pf growth 96h inconclusive
O=C(O)[C@@]1(CCCCCCOc2ccc(Cl)cc2)CO1	none (no result: AMA1 RON2 block, Pf growth 96h, Pf growth 48h, SARS PLP yeast)
CCC(NC(=S)NC1CCCCC1)c1ccccc1 (stereo unspecified)	Pf growth 96h inconclusive, Pf growth 48h inconclusive (no result: AMA1 RON2 block)
CCN(CC)CCCNC(=O)C1CCN(C(=O)c2oc3cc4sc(N(C)C)nc4cc3c2C)CC1	Cycloheximide cs 19.0, Pf growth 96h 11.7µM
Oc1cc2ccccc2cc1-c1n[nH]c(=S)o1	Pf growth 96h inconclusive
C/C(=N/NC(=O)c1ccncc1)c1c[nH]c2ccccc12	Pf growth 96h inconclusive
CC1(C#CC[N+]2(C)CCCCC2)CCC2C(O1)c1ccccc1OC2(C)C (stereo unspecified)	Pf growth 96h 3.7µM, Pf growth 48h 12µM
COC(=O)N/N=C/c1ccc(-c2ccc(C)c(Cl)c2)o1	Cycloheximide cs 16, Pf growth 96h inconclusive
CN1CCN(c2ccc(NC(=O)c3ccc(Oc4ccccc4)cc3)cc2)CC1	Shiga toxin inh 31, Pf growth 96h inconclusive, Pf growth 48h inconclusive
CC(CCc1ccccc1)NC(=O)C1CCN(S(=O)(=O)N2CCCCC2)CC1 (stereo unspecified)	Pf growth 96h 1.04µM, Pf growth 48h inconclusive
COc1ccc(-c2ccc(/C=C(\NC(=O)c3ccccc3)C(=O)N3CCOCC3)o2)cc1	Pf growth 48h 13µM
COC(=O)CSc1nc2sc3c(c2c(=O)[nH]1)CCC3	none
CSCCC(c1nc2ccccc2[nH]1)n1c(-c2ccc3ncccc3c2)nc2ccccc21 (stereo unspecified)	none (no result: Shiga toxin inh, Cycloheximide cs, Pf growth 96h, Pf growth 48h, SARS PLP yeast)
Cc1ccc(-n2ncc3c(SCc4ccccc4)ncnc32)cc1	Cycloheximide cs 19.9
CCC1CCCCN1C(=O)c1ccc(OC)c(OC2CCN(C(C)=O)CC2)c1 (stereo unspecified)	none
Cc1ccc(C)c(C(=O)CN2C3=NCCCN3c3ccccc32)c1	Pf growth 96h 9.28µM, Pf growth 48h 7.38µM, SARS PLP yeast inconclusive
CS(=O)(=O)N1N=C(c2ccco2)CC1c1cccc([N+](=O)[O-])c1 (stereo unspecified)	none
Cc1cc(O)c(C=O)c2c1C(=O)Oc1c(CO)c(O)c3c(c1O2)C(O)OC3=O (stereo unspecified)	AMA1 RON2 block 1.12µM
CCOc1ccc(-c2c(C(=O)N/N=C/c3cccnc3)nnn2-c2nonc2N)cc1	none
COc1ccc(N=C2NN=C(c3ccc4c(c3)OCCO4)CS2)cc1	Cycloheximide cs 21 (no result: Pf growth 48h)
CC(C)(C)c1ccc(S(=O)(=O)NC(=O)C2(C)CCN2C(=O)C2CC2)cc1 (stereo unspecified)	none (no result: Shiga toxin inh, Cycloheximide cs, Pf growth 96h, Pf growth 48h, SARS PLP yeast)
CCCCn1[nH]c(-c2ccccc2)cc1=O	SARS PLP yeast inconclusive
COc1ccccc1NS(=O)(=O)c1cccc(C(=O)N/N=C(\C)c2ccc3c(c2)OCCO3)c1	Pf growth 96h inconclusive
CCN1C(=O)CC(C(=O)O)SC1=Nc1ccc(OC)cc1 (stereo unspecified)	Pf growth 96h inconclusive
Cc1csc(NC(=O)/C=C/c2ccc(C)o2)n1	Shiga toxin inh 73, Cycloheximide cs 31
Cc1nn2c(N3CCN(C)CC3)c3c(nc2c1-c1ccccc1)CCCC3	Pf growth 96h 9.28µM

High-throughput results deposited in PubChem BioAssay by National Center for Advancing Translational Sciences (NCATS).
